Results from PubChem BioAssay (NCI).
Compounds without any hit were thinned out: in the full panel of roughly 83,000, 20% have a hit.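 Plates (96-well) were seeded with cells, treated with compound at one concentration, and incubated for 48 hours before percent growth was determined.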 Calls of active or inactive are those of the source. Rule for the calls: active = growth percent below 10; inactive = the rest.

What was measured:
Test in all cases: NCI-60 one-dose screen, 48 h (100 = growth as untreated, 0 = no growth, -100 = all killed)
Conditions in all cases: 10 µM unless noted
NCI-H226 lung = tested on: NCI-H226 lung
NCI-H322M lung = tested on: NCI-H322M lung
NCI-H460 lung = tested on: NCI-H460 lung
HOP-92 NSCLC = tested on: HOP-92 NSCLC
NCI-H522 lung = tested on: NCI-H522 lung
A549/ATCC NSCLC = tested on: A549/ATCC NSCLC
786-0 renal = tested on: 786-0 renal
COLO 205 colon = tested on: COLO 205 colon
DU-145 prostate = tested on: DU-145 prostate
K-562 leukemia = tested on: K-562 leukemia
MALME-3M melanoma = tested on: MALME-3M melanoma
MDA-MB-231 breast = tested on: MDA-MB-231 breast
RXF 393 renal = tested on: RXF 393 renal
SF-268 CNS = tested on: SF-268 CNS
SF-295 CNS = tested on: SF-295 CNS
SF-539 CNS = tested on: SF-539 CNS
UACC-257 melanoma = tested on: UACC-257 melanoma
M14 melanoma = tested on: M14 melanoma
HOP-62 NSCLC = tested on: HOP-62 NSCLC

Measured: growth

COc1cc2oc(-c3cccc(C(=O)Nc4ccc(Cl)cc4)c3)cc(=O)c2c(OCC(=O)N[C@@H](Cc2ccccc2)C(=O)O)c1OC
inactive: NCI-H226 lung 102% | NCI-H322M lung 103% | NCI-H460 lung 111% | HOP-92 NSCLC 124% | NCI-H522 lung 96.3% | A549/ATCC NSCLC 106% | 786-0 renal 102% | COLO 205 colon 119% | DU-145 prostate 111% | K-562 leukemia 96.5% | MALME-3M melanoma 107% | MDA-MB-231 breast 96.1% | RXF 393 renal 111% | SF-268 CNS 110% | SF-295 CNS 111% | SF-539 CNS 99.3% | UACC-257 melanoma 104% | M14 melanoma 109%

CN1CCN(Cc2ccc(C(=O)Nc3cccc(C#Cc4cccc5[nH]nc(N)c45)c3)cc2C(F)(F)F)CC1
active: NCI-H226 lung -84% | NCI-H322M lung -98.3% | NCI-H460 lung -25.3% | NCI-H522 lung -64.3% | A549/ATCC NSCLC -88.8% | 786-0 renal -99.4% | COLO 205 colon -87% | DU-145 prostate -68% | MALME-3M melanoma -82.6% | MDA-MB-231 breast -90.8% | RXF 393 renal -93.6% | SF-268 CNS -59% | SF-295 CNS -93.4% | SF-539 CNS -97.5% | UACC-257 melanoma -94.7% | M14 melanoma -95.6%

CC1(C)CC[C@]2(C(=O)O)CC[C@]3(C)C(=CCC4[C@@]5(C)C[C@@H](O)[C@@H]6OC(c7ccccc7Br)OC[C@@]6(C)C5CC[C@]43C)C2C1 (some centres not stated)
inactive: NCI-H226 lung 26.7% | NCI-H322M lung 21.2% | HOP-62 NSCLC 30.3% | NCI-H522 lung 12.1% | A549/ATCC NSCLC 16.6% | 786-0 renal 24.9% | DU-145 prostate 20% | K-562 leukemia 11.6% | MALME-3M melanoma 44% | MDA-MB-231 breast 32.4% | RXF 393 renal 22.7% | SF-268 CNS 24.2% | SF-295 CNS 10.6% | SF-539 CNS 26.8% | UACC-257 melanoma 18.2% | M14 melanoma 31.8%
active: NCI-H460 lung 4.53% | COLO 205 colon -36.9%

C#CCOc1cc(N(CC)CC)ccc1C(C(=O)NC(C)(C)C)N(C(=O)C1CCc2cc(F)ccc2O1)c1cc(C)cc(C)c1 (configuration not stated)
inactive: NCI-H226 lung 33.3% | NCI-H322M lung 66.6% | HOP-62 NSCLC 52.4% | NCI-H522 lung 19.6% | A549/ATCC NSCLC 36.1% | 786-0 renal 36.3% | COLO 205 colon 31.3% | DU-145 prostate 58.1% | K-562 leukemia 16.4% | MALME-3M melanoma 59.4% | MDA-MB-231 breast 46.7% | RXF 393 renal 42.9% | SF-268 CNS 38.2% | SF-295 CNS 33.5% | SF-539 CNS 53.5% | UACC-257 melanoma 42.5% | M14 melanoma 39.9%
active: HOP-92 NSCLC 9.21%

COc1cc2nc(SCc3ccccc3)n(-c3ccc(Cl)cc3)c(=O)c2cc1OC
active: NCI-H226 lung -27.3% | NCI-H322M lung 3.77% | HOP-62 NSCLC -69.2% | NCI-H460 lung -47.6% | NCI-H522 lung -0.701% | A549/ATCC NSCLC -50.6% | 786-0 renal -57.2% | COLO 205 colon 3.25% | DU-145 prostate -10% | K-562 leukemia 2.35% | MALME-3M melanoma -40.8% | MDA-MB-231 breast -6.51% | RXF 393 renal -38.8% | SF-268 CNS -12.9% | SF-295 CNS -59.9% | SF-539 CNS -83.6%
inactive: UACC-257 melanoma 38.3% | M14 melanoma 20.1%

CCOC(=O)C(N=Nc1ccc(S(=O)(=O)N=C(N)N)cc1)C(C)=O (configuration not stated)
inactive: NCI-H226 lung 95.1% | NCI-H322M lung 107% | HOP-92 NSCLC 99.9% | NCI-H522 lung 95.2% | A549/ATCC NSCLC 107% | 786-0 renal 96.7% | COLO 205 colon 106% | DU-145 prostate 111% | K-562 leukemia 94.1% | MALME-3M melanoma 129% | MDA-MB-231 breast 107% | RXF 393 renal 105% | SF-268 CNS 101% | SF-295 CNS 125% | SF-539 CNS 104% | UACC-257 melanoma 126% | M14 melanoma 124%

COc1ccc(NC(=O)Cn2c(/C=C/c3cccc([N+](=O)[O-])c3)nc3ccccc3c2=O)cc1
active: HOP-92 NSCLC -0.339% | 786-0 renal -15.8% | RXF 393 renal -6.3% | SF-539 CNS 7.2%
inactive: NCI-H226 lung 12.8% | NCI-H460 lung 63% | NCI-H522 lung 94.4% | A549/ATCC NSCLC 84.7% | COLO 205 colon 98.8% | DU-145 prostate 93.9% | MALME-3M melanoma 77% | MDA-MB-231 breast 15.8% | SF-268 CNS 71.6% | SF-295 CNS 79.2% | UACC-257 melanoma 98.8% | M14 melanoma 76.7%

CC1CCCCN1CCCNC(=O)N/C(N)=N/c1nc2ccccc2s1 (configuration not stated)
active: COLO 205 colon -58.6% | K-562 leukemia -27.6% | MALME-3M melanoma -93.2% | RXF 393 renal 5.45% | SF-539 CNS -60.9% | UACC-257 melanoma -86.8% | M14 melanoma -85.2%
inactive: NCI-H226 lung 48.5% | NCI-H322M lung 77% | HOP-62 NSCLC 59.6% | NCI-H460 lung 42.2% | NCI-H522 lung 72.2% | A549/ATCC NSCLC 47.3% | 786-0 renal 29.5% | DU-145 prostate 72.1% | SF-268 CNS 49.7% | SF-295 CNS 15.3%

COc1ccc(/C=N/NC(=O)Cn2nc(Cc3ccc(OC)cc3)c3onc(C)c3c2=O)cc1
inactive: NCI-H226 lung 49.6% | HOP-62 NSCLC 42.8% | NCI-H460 lung 30.5% | NCI-H522 lung 58.1% | A549/ATCC NSCLC 45.2% | COLO 205 colon 55.7% | DU-145 prostate 64% | K-562 leukemia 53.9% | MALME-3M melanoma 50.8% | MDA-MB-231 breast 57.8% | SF-268 CNS 65.4% | SF-295 CNS 48.2% | SF-539 CNS 47.6% | UACC-257 melanoma 77% | M14 melanoma 63.9%
active: HOP-92 NSCLC -20% | 786-0 renal -55.5% | RXF 393 renal 2.21%

O=C(CSc1nc2ccccc2c(=O)[nH]1)NCCN1CCCCC1
inactive: NCI-H226 lung 95.7% | NCI-H460 lung 104% | HOP-92 NSCLC 101% | NCI-H522 lung 90.6% | A549/ATCC NSCLC 100% | 786-0 renal 102% | COLO 205 colon 99% | DU-145 prostate 106% | K-562 leukemia 98.9% | MALME-3M melanoma 97.3% | MDA-MB-231 breast 100% | RXF 393 renal 115% | SF-268 CNS 92.9% | SF-295 CNS 103% | SF-539 CNS 91% | UACC-257 melanoma 97.3% | M14 melanoma 94.4%

COc1ccc(C2CC(c3ccc(S(=O)(=O)NCCNc4nc(Nc5ccc(F)cc5)nc(N(C)C)n4)cc3)=Nc3c(N)nc(N)nc3N2)cc1 (configuration not stated)
inactive: NCI-H226 lung 84.4% | NCI-H322M lung 96.6% | HOP-62 NSCLC 90.3% | NCI-H460 lung 73.6% | NCI-H522 lung 89.4% | A549/ATCC NSCLC 91.3% | 786-0 renal 50.2% | COLO 205 colon 82.8% | DU-145 prostate 102% | K-562 leukemia 35.6% | MALME-3M melanoma 106% | MDA-MB-231 breast 64.2% | RXF 393 renal 53.3% | SF-268 CNS 73.8% | SF-295 CNS 94.8% | SF-539 CNS 75.4% | UACC-257 melanoma 100% | M14 melanoma 81.9%

COc1cc2oc(-c3cccc(C(=O)Nc4ccc(Cl)cc4)c3)cc(=O)c2c(OCCNC(=O)[C@H](CO)NC(=O)OC(C)(C)C)c1OC
active: NCI-H460 lung 9.69% | NCI-H522 lung 6.54% | COLO 205 colon -43.4% | MDA-MB-231 breast 2.74% | RXF 393 renal -25.7% | SF-295 CNS -16.4% | SF-539 CNS -54.2% | UACC-257 melanoma -41.7% | M14 melanoma -7.57%
inactive: NCI-H226 lung 42% | NCI-H322M lung 35.4% | HOP-62 NSCLC 55.1% | A549/ATCC NSCLC 23.8% | 786-0 renal 32.4% | DU-145 prostate 32.2% | K-562 leukemia 11.3% | MALME-3M melanoma 20% | SF-268 CNS 41.4%

Nc1nc(-c2ccccc2)c(N=Nc2ccc([N+](=O)[O-])cc2Cl)s1
inactive: NCI-H226 lung 77.5% | NCI-H322M lung 101% | NCI-H460 lung 74.1% | HOP-92 NSCLC 41.1% | NCI-H522 lung 48.8% | A549/ATCC NSCLC 89.8% | 786-0 renal 94.9% | COLO 205 colon 97.6% | DU-145 prostate 95.4% | K-562 leukemia 67.3% | MALME-3M melanoma 108% | MDA-MB-231 breast 87.8% | RXF 393 renal 109% | SF-268 CNS 90.2% | SF-295 CNS 92.1% | SF-539 CNS 96.5% | UACC-257 melanoma 61.6% | M14 melanoma 92.9%

CC1[C@H]2[C@H](C[C@H]3[C@@H]4CC=C5c6sc(Nc7ccccc7F)nc6CC[C@]5(C)[C@H]4CC[C@@]32C)O[C@]12CC[C@@H](C)CO2 (some centres not stated)
active: NCI-H226 lung -29.2% | NCI-H322M lung -31.4% | HOP-62 NSCLC -62.4% | NCI-H460 lung -62.6% | NCI-H522 lung -66.5% | A549/ATCC NSCLC -63.5% | 786-0 renal -82.1% | COLO 205 colon -88.3% | DU-145 prostate -48.6% | K-562 leukemia 1.23% | MALME-3M melanoma -73.9% | MDA-MB-231 breast -57.5% | RXF 393 renal -88.7% | SF-268 CNS -53.5% | SF-295 CNS -75.5% | SF-539 CNS -87.9% | UACC-257 melanoma -85.1% | M14 melanoma -87.8%

CC1(C)CC[C@]2(C(=O)O)CC[C@]3(C)C(=CCC4[C@@]5(C)C[C@@H](O)[C@@H]6OC(c7ccco7)OC[C@@]6(C)C5CC[C@]43C)C2C1 (some centres not stated)
inactive: NCI-H226 lung 50.6% | HOP-62 NSCLC 43.1% | NCI-H522 lung 20.7% | A549/ATCC NSCLC 18.3% | 786-0 renal 42.7% | DU-145 prostate 29.1% | K-562 leukemia 21.2% | MDA-MB-231 breast 59.7% | RXF 393 renal 32.4% | SF-268 CNS 31.9% | SF-295 CNS 24.5% | SF-539 CNS 21.9% | M14 melanoma 23.3%
active: HOP-92 NSCLC -1.27% | COLO 205 colon -86.9% | MALME-3M melanoma 9.79% | UACC-257 melanoma 1.3%
